Measured values taken from PubChem BioAssay AID1159580 (chemical genetic matrix, 2015).
Several values for one entry are separate records, joined by “and”; a condition that tells them apart may be missing. Equal entries are not always repeated. About 2,000 (36%) of roughly 5,500 compounds were called active. Not shown: some 18% with an inconclusive outcome. Rule as the data show it: active = normalized growth mostly below about 0.91 (no sharp cut-off); inconclusive = no clear call, values can overlap the other calls; inactive = mostly above about 0.92. The list shows a part of the results.

Assay: chemical genetic growth profiling, strain panel (AID 1159580);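 also: tested at 20 µM; growth read once vehicle control cultures reached saturation at 30 °C; 1 = growth at the plate median or of vehicle wells; lower values mean less growth of the strain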
Details: S. cerevisiae deletion strains, growth OD

Measured: normalized growth

O=c1cc[nH]c(=S)[nH]1
inactive: locus YAL013W, strain DEP1, active compounds read low 1.03 | locus YAL021C, strain ccr4, active compounds read low 1.03 | locus YAL026C, strain drs2, active compounds read low 0.987 | locus YAL030W, strain snc1, active compounds read low 1 | locus YBL061C, strain skt5, active compounds read low 1 | locus YBR009C, strain hhf1, active compounds read low 0.964 | locus YBR021W, strain FUR4, active compounds read low 1.02 | locus YBR023C, strain chs3, active compounds read low 1.01 | locus YBR171W, strain sec66, active compounds read low 1.01 | locus YBR229C, strain ROT2, active compounds read low 1.01 | locus YBR231C, strain swc5, active compounds read low 1.02 | locus YBR279W, strain paf1, active compounds read low 0.997 | locus YCL011C, strain gbp2, active compounds read low 0.997 | locus YCL016C, strain dcc1, active compounds read low 1 | locus YCL029C, strain bik1, active compounds read low 1.01 | locus YCL061C, strain MRC1, active compounds read low 1.03 | locus YCL069W, strain vba3, active compounds read low 1.01 | locus YCR088W, strain abp1, active compounds read low 1.01 | locus YDL005C, strain med2, active compounds read low 1.04 | locus YDL035C, strain GPR1, active compounds read low 1.02 | locus YDL040C, strain nat1, active compounds read low 1.01 | locus YDL074C, strain BRE1, active compounds read low 1.03 | locus YDL101C, strain DUN1, active compounds read low 1.03 | locus YDL134C, strain PPH21, active compounds read low 1.02 | locus YDL185W, strain tfp1, active compounds read low 1.01 | locus YDL192W, strain arf1, active compounds read low 1.02 | locus YDR001C, strain nth1, active compounds read low 1 | locus YDR069C, strain doa4, active compounds read low 1.04 | locus YDR101C, strain arx1, active compounds read low 1.01 | locus YDR137W, strain rgp1, active compounds read low 1.04 | locus YDR150W, strain NUM1, active compounds read low 1.01 | locus YDR159W, strain sac3, active compounds read low 1.02 | locus YDR162C, strain NBP2, active compounds read low 1.02 | locus YDR195W, strain ref2 1.03 | locus YDR297W, strain sur2, active compounds read low 1.01 | locus YDR318W, strain mcm21, active compounds read low 1.03 | locus YDR334W, strain swr1, active compounds read low 1 | locus YDR335W, strain msn5, active compounds read low 1.01 | locus YDR388W, active compounds read low 1 | locus YDR392W, strain spt3, active compounds read low 0.962 | locus YDR502C, strain sam2, active compounds read low 1.03 | locus YEL003W, strain gim4, active compounds read low 1 | locus YEL037C, strain rad23, active compounds read low 0.991 | locus YEL061C, strain CIN8 (second series), active compounds read low 1 | locus YEL061C, strain CIN8, active compounds read low 1.01 | locus YER015W, strain faa2, active compounds read low 1.01 | locus YER016W, strain bim1, active compounds read low 1.01 | locus YER110C, active compounds read low 1 | locus YER111C, strain swi4, active compounds read low 1.01 | locus YER155C, strain BEM2 (second series), active compounds read low 1.04 | locus YER155C, strain BEM2, active compounds read low 1.01 | locus YER167W, strain BCK2, active compounds read low 1.02 | locus YFR010W, strain ubp6, active compounds read low 0.997 | locus YGL078C, strain dbp3, active compounds read low 1.01 | locus YGL086W, strain mad1, active compounds read low 1 | locus YGL167C, strain pmr1, active compounds read low 1 | locus YGL173C, strain kem1, active compounds read low 1.01 | locus YGL227W, strain vid30, active compounds read low 1.01 | locus YGL240W, strain doc1, active compounds read low 1.07 | locus YGL248W, strain PDE1, active compounds read low 1.01 | locus YGL253W, strain hxk2, active compounds read low 1.03 | locus YGR078C, strain PAC10, active compounds read low 1.03 | locus YGR135W, strain pre9, active compounds read low 1.02 | locus YGR229C, strain SMI1, active compounds read low 1.03 | locus YGR252W, strain gcn5, active compounds read low 1.09 | locus YHR013C, strain ard1, active compounds read low 1.04 | locus YHR027C, strain rpn1, active compounds read low 1 | locus YHR030C, strain SLT2, active compounds read low 1.02 and 0.995 | locus YHR079C, strain IRE1 (second series), active compounds read low 0.999 | locus YHR079C, strain IRE1, active compounds read low 1.01 | locus YHR094C, strain hxt1, active compounds read low 0.983 | locus YHR129C, strain ARP1, active compounds read low 1.01 | locus YHR142W, strain chs7, active compounds read low 0.987 | locus YHR200W, strain rpn10, active compounds read low 1.02 | locus YIL066C, strain RNR3, active compounds read low 1.03 | locus YIL073C, strain SPO22, active compounds read low 1.03 | locus YIL125W, strain kgd1, active compounds read low 1.01 | locus YIR030C, strain dcg1, active compounds read low 1.01 | locus YJL092W, strain hpr5, active compounds read low 1 | locus YJL095W, strain BCK1 (second series), active compounds read low 1.01 | locus YJL095W, strain BCK1, active compounds read low 1.04 and 1.01 | locus YJL115W, strain asf1, active compounds read low 1.01 | locus YJL129C, strain trk1, active compounds read low 1.01 | locus YJL134W, strain LCB3, active compounds read low 1.01 | locus YJL154C, strain vps35, active compounds read low 1.01 | locus YJL164C, strain tpk1, active compounds read low 0.983 | locus YJL166W, strain qcr8, active compounds read low 1.03 | locus YJL168C, strain set2, active compounds read low 0.997 | locus YJL187C, strain SWE1 (second series), active compounds read low 1.04 | locus YJL187C, strain SWE1, active compounds read low 1.01 | locus YJR043C, strain POL32, active compounds read low 1.02 | locus YJR066W, strain TOR1, active compounds read low 0.917
